About 83,000 compounds went through this panel and 20% of them were active in at least one assay; those are over-represented in the sample as a whole.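 Compound tested at a single concentration for 48 hours in 96-well plates; a percent growth value below 10 was scored as active.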 A number with no mark means an inactive call. Calls of active or inactive are those of the source.

Test systems include NCI-H23 lung; NCI-H226 lung; NCI-H322M lung; HOP-62 NSCLC; NCI-H460 lung; HOP-92 NSCLC; NCI-H522 lung; A549/ATCC NSCLC; 786-0 renal; COLO 205 colon.
What all share (assay): NCI-60 one-dose screen, 48 h (100 = growth as untreated, 0 = no growth, -100 = all killed)
Conditions in all cases: 10 µM unless noted

For the molecule `CC1CCN(CCCCCOc2ccc3oc4cc(Cl)ccc4c(=O)c3c2)CC1`, the growth in the experiment with NCI-H23 lung is 87.7%; in the experiment on NCI-H226 lung, 113%; in the experiment on NCI-H322M lung, 73.8%; with HOP-62 NSCLC, 82.2%; in the experiment with NCI-H460 lung, 36.3%; with HOP-92 NSCLC, 93.6%. Besides, the growth is 69.9% in the experiment on NCI-H522 lung, 68.6% with A549/ATCC NSCLC, 65.1% in the experiment with 786-0 renal and 36.6% in the experiment on COLO 205 colon.
With `CSc1cccc(NC(=O)Nc2nc3c(C)cccc3s2)c1`, the growth with NCI-H23 lung is 90.2%; with NCI-H226 lung it was 83.2%; in the experiment on NCI-H322M lung it was 102%; with HOP-62 NSCLC it was 87.4%; in the experiment on NCI-H460 lung it was 97.6%; with HOP-92 NSCLC, 86.6%. In addition, the growth in the experiment with NCI-H522 lung is 77.6%; with A549/ATCC NSCLC, 95.1%; in the experiment with 786-0 renal, 96.2%; in the experiment on COLO 205 colon, 120%.
For the molecule `COc1ccc2oc(=O)cc(-c3nc4ccc(N)cc4[nH]3)c2c1`, the growth is 84% in the experiment with NCI-H23 lung; 72% in the experiment with NCI-H226 lung; 86.2% in the experiment with NCI-H322M lung; 70.8% in the experiment on HOP-62 NSCLC; 102% with NCI-H460 lung; 80.2% with HOP-92 NSCLC. The growth was 64.1% in the experiment with NCI-H522 lung, 90% with A549/ATCC NSCLC, 96.8% in the experiment on 786-0 renal and 84.9% with COLO 205 colon.
Consider `CC(=O)c1cc2c(N)c(C(=O)Nc3ccccn3)sc2nc1C`, for which the growth is 87.3% in the experiment on NCI-H23 lung; 86.8% in the experiment with NCI-H226 lung; 73.6% in the experiment with NCI-H322M lung; 88.3% with HOP-62 NSCLC; 45.6% with NCI-H460 lung; 75.2% with HOP-92 NSCLC. The growth with NCI-H522 lung was 77%; in the experiment with A549/ATCC NSCLC, 48.7%; in the experiment with 786-0 renal it was 88.2%; in the experiment on COLO 205 colon, 40.6%.
For the molecule `COc1ccc(OCC(=O)OC(C)C)cc1`, the growth is 90.6% with NCI-H23 lung; 95.3% in the experiment on NCI-H226 lung; 94% with NCI-H322M lung; 101% with HOP-62 NSCLC; 105% with NCI-H460 lung; 104% with HOP-92 NSCLC. The growth was 97.9% with NCI-H522 lung, 102% with A549/ATCC NSCLC, 104% in the experiment with 786-0 renal and 104% in the experiment with COLO 205 colon.
`O=C1NN(c2ccccc2)C(c2ccc(Cl)cc2)N2CCC[C@H]12` (stereo not given in full): the growth in the experiment with NCI-H23 lung is 90.7%; in the experiment on NCI-H226 lung, 95.6%; in the experiment with NCI-H322M lung it was 94.1%; in the experiment on HOP-62 NSCLC it was 98.8%; with NCI-H460 lung it was 103%; in the experiment with HOP-92 NSCLC, 100%. Further, the growth with NCI-H522 lung was 106%; with A549/ATCC NSCLC it was 103%; in the experiment with 786-0 renal it was 105%; in the experiment with COLO 205 colon it was 108%.
As for `Cc1ccc(C2=N[C@H]3CCC[C@@H]3N(c3ccccc3)C(C(Cl)Cl)=N2)cc1`, the growth with NCI-H23 lung was 95.5%; in the experiment on NCI-H226 lung, 107%; in the experiment with NCI-H322M lung, 93.3%; with HOP-62 NSCLC, 111%; in the experiment on NCI-H460 lung, 110%; in the experiment on HOP-92 NSCLC, 107%. Besides, the growth in the experiment with NCI-H522 lung is 93%; in the experiment with A549/ATCC NSCLC it was 98.4%; in the experiment with 786-0 renal, 98.3%; in the experiment on COLO 205 colon, 98.8%.
On to `COc1ccc(/C=C/C(=O)/C=C(/C=C/c2ccc(OC)c(OC)c2)OB(F)F)cc1OC`, for which the growth with NCI-H23 lung was 52.3%; in the experiment with NCI-H226 lung it was 57.1%; in the experiment with NCI-H322M lung it was 103%; with HOP-62 NSCLC, 83.5%; in the experiment on NCI-H460 lung it was 21.8%; in the experiment on HOP-92 NSCLC it was 56.8%. Further, the growth with NCI-H522 lung is -32.4% (active); in the experiment with A549/ATCC NSCLC, 60.8%; in the experiment on 786-0 renal, 12.5%; with COLO 205 colon, -23.2% (active).
For `COc1ccc2nc3nc4ccc[nH]c4cc3c2c1`, the growth in the experiment on NCI-H23 lung was 73.9%; with NCI-H226 lung, 91.6%; with NCI-H322M lung, 87.6%; in the experiment on HOP-62 NSCLC, 87.9%; in the experiment on NCI-H460 lung it was 73.7%; with HOP-92 NSCLC, 122%. The growth is 84.4% with NCI-H522 lung, 91.2% with A549/ATCC NSCLC, 86.2% in the experiment on 786-0 renal and 97.9% in the experiment on COLO 205 colon.
As to `O=C(CN1N=C(c2ccc(F)cc2)CCC1=O)Nc1nccs1`, the growth in the experiment with NCI-H23 lung was 103%; in the experiment with NCI-H226 lung it was 110%; with NCI-H322M lung it was 100%; in the experiment with HOP-62 NSCLC, 98.9%; in the experiment with NCI-H460 lung, 97.7%; with HOP-92 NSCLC it was 86.6%. The growth was 83.2% in the experiment with NCI-H522 lung, 77.8% in the experiment on A549/ATCC NSCLC, 103% in the experiment with 786-0 renal and 113% in the experiment on COLO 205 colon.
Regarding `Cc1c(Cl)cccc1NC(=O)c1sc2nc3c(cc2c1N)CN(Cc1ccccc1)CC3`, the growth in the experiment with NCI-H23 lung was 66.1%; with NCI-H226 lung, 72.3%; in the experiment on NCI-H322M lung, 73.1%; with HOP-62 NSCLC it was 38.4%; in the experiment on NCI-H460 lung, 22%; in the experiment with HOP-92 NSCLC it was 51.8%. For the same molecule, the growth is 0.814% (active) in the experiment on NCI-H522 lung, 58.6% with A549/ATCC NSCLC, 42.9% in the experiment with 786-0 renal and 51.5% with COLO 205 colon.
Regarding `COc1cc(-c2csc(NC(=O)Nc3ccc(C(F)(F)F)cc3)n2)cc(OC)c1OC`, the growth in the experiment on NCI-H23 lung is 2.62% (active); with NCI-H226 lung, 0.0527% (active); in the experiment on NCI-H322M lung it was 33.5%; in the experiment on HOP-62 NSCLC it was 9.05% (active); in the experiment with NCI-H460 lung, 4.98% (active); in the experiment with HOP-92 NSCLC it was -24.5% (active). Further, the growth in the experiment on NCI-H522 lung was -25% (active); in the experiment with A549/ATCC NSCLC, 5.16% (active); in the experiment with 786-0 renal, -10% (active); with COLO 205 colon, -44.4% (active).
Consider `CO[C@@]12C=C[C@@]34CCC(=O)N3c3ccccc3[C@@H](O1)C4C2`, for which the growth was 99.9% in the experiment on NCI-H23 lung; 96.8% with NCI-H226 lung; 99.8% in the experiment on NCI-H322M lung; 97.7% in the experiment on HOP-62 NSCLC; 104% with NCI-H460 lung; 93% in the experiment with HOP-92 NSCLC. Also, the growth in the experiment on NCI-H522 lung is 92.7%; in the experiment with A549/ATCC NSCLC, 98.4%; in the experiment on 786-0 renal it was 101%; in the experiment with COLO 205 colon, 105%.

These data come from PubChem BioAssay (NCI).
